These results are taken from PubChem BioAssay (NCI).

The panel holds about 83,000 compounds, 20% with a hit somewhere; the sample as a whole holds those more often.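 96-well plates, one dose, 48 hours. Percent growth reported; active if below 10.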 Unmarked numbers belong to inactive results. Activity calls are given as the source filed them.

This test concerns HL-60(TB) leukemia. Description: NCI-60 one-dose screen, 48 h (100 = growth as untreated, 0 = no growth, -100 = all killed). Conditions: 10 µM unless noted.
As for `O=C(CSc1nc2sc3c(c2c(=O)n1-c1ccc(Cl)cc1)CCCC3)N/N=C/C=C/c1ccccc1`, the growth is 64.5%.

Consider `COc1ccc(C(=O)COc2ccc(NC(=O)Nc3ccc(Cl)c(C(F)(F)F)c3)cc2)cc1`, for which the growth is 19%.

For `C/C(=N\NC(N)=S)c1ccc(Nc2nc(SC(C)C)nc(-c3ccccc3)c2C#N)cc1`, the growth is 89.9%.

With `C=CCSc1nnc(-c2c(C)nc3sccn23)o1`, the growth was 119%. Turning to `Cn1cc(NC(=O)c2cc(NC(=O)c3ccc(/C=C/c4ccccc4)cc3)cn2C)cc1C(=O)NCCCN1CCOCC1`, the growth was -37.6% (active).

Regarding `Cc1ccc(S(=O)(=O)N(CCn2ccnc2[N+](=O)[O-])CCn2ccnc2[N+](=O)[O-])cc1`, the growth is 94.6%. In the case of `COc1ccc(N(C)c2cc(C#N)nc3ccccc23)cc1N`, the growth is -10% (active). In the case of `COc1cc2c(c(OC)c1OC)C(=O)CC(c1cccc(NC(=O)c3cc(N)ccc3Cl)c1)O2` (centres undefined), the growth is 52.2%.

For the compound `CCc1ccc(SC2c3cc(OC)ccc3Oc3nc(N)c(C#N)c(N)c32)cc1` (centres undefined), the growth was -77.8% (active). Turning to `CC(=O)Nc1cccc(Nc2nc(N[C@H]3CCCc4ccccc43)c3ccccc3n2)c1`, the growth is 90.6%.

With `COc1ccc(C(=O)/C=C/c2ccc(Oc3nc(Nc4ccc(F)cc4)nc(N(C)C)n3)c(OC)c2)cc1`, the growth is 48.1%. As for `Cn1ncc2c(N)nc(Oc3ccccc3-c3ccccc3)nc21`, the growth is -18.4% (active). Regarding `COc1ccc(C2c3sc4ccc(C)cc4c3Oc3nc(N)nc(N)c32)cc1` (centres undefined), the growth was 84.8%. Turning to `Nc1cc(-c2c[nH]c3ccc(Br)cc23)nc2cc(-c3c[nH]c4ccccc34)nn12`, the growth was -15% (active).
